This note sets out measurements from PubChem BioAssay AID1272365 (Small Molecule Screening Facility, UW Madison, 2018).

Where “and” joins values, the source holds several entries; their conditions need not be identical. Equal values may be shown once. Screen size: about 430,000 compounds; about 2,600 (0.6%) were called active. What follows is part of a selection rich in actives, with near analogues and random picks from the rest. Values without a mark were called inactive. Cut-off read from the data, not from the text of the source: active = inhibition mostly above about 37% (no sharp cut-off); inactive = mostly below about 20%.

The subject of the experiment is PriA–SSB C-terminal tail interaction (Klebsiella pneumoniae). Kind of experiment: inhibitors of Klebsiella pneumoniae PriA binding to SSB C-terminal tail, primary screen, biochemical, AlphaScreen (AID 1272365).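 Note: plate controls were negative control peptide for no effect and reference peptide for full effect.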 Particulars: AlphaScreen SSBct-PriA binding, biotinylated peptide; at 33 µM, hits give high values. (Alpha assays give light when donor and acceptor beads are brought close together.)
As to `COC(=O)C1CCN(C(=O)C(=O)c2c[nH]c3ccccc23)CC1`, the inhibition (commonly the relative decrease from the control value, in per cent) was 6%.

Regarding `Cn1cccc1CN(Cc1cccs1)C(=O)c1ccccc1S(=O)(=O)C(F)F`, the inhibition is 20%.

On to `O=C(CSc1ccc(-c2ccc(-n3cccn3)cc2)nn1)Nc1ccc([N+](=O)[O-])cc1`, for which the inhibition is -0.41%.

For the compound `COC(=O)c1ccc(NC(=O)C2CCCN(c3ccc(-c4ccc(F)cc4)nn3)C2)cc1` (centres undefined), the inhibition was -17%.

Regarding `CC(Cc1cccs1)NC(=O)Cc1ccccc1Cl` (centres undefined), the inhibition was -11%.

Take `COc1ccccc1C(CNC(=O)c1ccc2c(c1)OCO2)OC` (centres undefined): the inhibition was -10%.

Take `COc1cccc2cc(C(=O)C3=C(O)C(=O)N(CCN(C)C)[C@@H]3c3ccccc3F)oc12`: the inhibition is -20%.

For `CCCCOCCCn1c(NS(=O)(=O)c2ccc3ccccc3c2)c(S(=O)(=O)c2ccc(C)cc2)c2nc3ccccc3nc21`, the inhibition is 59.9% (active).

`O=C(c1cccc(Oc2ncccn2)c1)N1CCCC1`: the inhibition is -8%.

With `Cc1cc(C(=O)OCC(=O)NCc2ccco2)c(C)n1-c1ccccc1`, the inhibition is -5.93%.

On to `O=C(c1ccccc1)c1ccccc1C(=O)N1CCC(Oc2ncccc2Cl)CC1`, for which the inhibition is 6%.

With `CC(C)NC(=O)c1ccccc1Nc1c([N+](=O)[O-])cc(C(F)(F)F)cc1[N+](=O)[O-]`, the inhibition was 56% (active).

Consider `CCOCC(=O)NCc1ccc2c(c1)cc(C)n2C`, for which the inhibition was 0.95%.

On to `CC(=O)Nc1nnc(Cc2ccc(F)cc2)o1`, for which the inhibition was 1%.

`COC(=O)c1ccc(C=NN2C(C)CCCC2C)cc1` (centres undefined): the inhibition is 14.5%.

`O=C(COc1ccc(Cl)cc1Cl)NCC(=O)N/N=C\c1cccs1`: the inhibition is -6%.

With `COc1ccc(-c2noc(CN3N=NC4C(=O)N(c5ccc(C)c(F)c5)C(=O)C43)n2)c(OC)c1` (centres undefined), the inhibition was 6%.

As for `Cc1cc(NC(=O)c2ccccc2Cl)n(-c2nc3c(cnn3-c3cccc(C)c3C)c(=O)[nH]2)n1`, the inhibition is 53% (active).

With `COC(=O)c1sccc1S(=O)(=O)N1C2CCCC1COC2`, the inhibition was -5%.

As to `CCCn1c(=N)n(CC(=O)c2ccc(Cl)c(Cl)c2)c2ccccc21`, the inhibition is -3.72%.

Consider `Oc1ccc(C=NNC(=S)Nc2cccnc2)c(O)c1O`, for which the inhibition is 100% (active).

Regarding `CCSc1ccc(C(=O)Nc2sc(-c3ccccc3)cc2C(N)=O)cc1`, the inhibition was -22%.

As to `Cc1cc(C)c(C#N)c(SCCC(=O)NCCc2ccccc2)n1`, the inhibition was 0%.

For the compound `Cc1cccc(CCNS(=O)(=O)c2ccc(S(=O)(=O)NC3CCCC3)cc2)c1`, the inhibition is -8.63%.

As for `O=C(COc1ccc(Cl)cc1Cl)Nc1nnc(C2CCCO2)o1` (centres undefined), the inhibition is 63% (active).

Take `CN(C)CCCN(C(=O)c1ccccc1)c1nc2c(F)cc(F)cc2s1`: the inhibition is 5%.

Turning to `Cc1c(CCOC(=O)C23CC4CC(CC(C)(C4)C2)C3)sc[n+]1Cc1ccc([N+](=O)[O-])cc1`, the inhibition is 39% (active).

For the compound `CCC1SC(=S)N(C)C1=O` (centres undefined), the inhibition was -17%.

For `CC1=NN(CCN2CCN(c3ccc(F)cc3)CC2)c2nc3c(c(=O)n(C)c(=O)n3C)n2C1`, the inhibition was 6% and -7%.

In the case of `Cc1c(NC(=O)CSc2cccc3cccnc23)c(=O)n(-c2ccccc2)n1C`, the inhibition is 96% (active).

Consider `CCC(=O)N1CCc2ccc(NC(=O)CCC3CCCC3)cc2C1`, for which the inhibition is -6%.

In the case of `Cc1cc(NC(=O)CSc2nnc(CNC(=O)c3cccs3)o2)no1`, the inhibition is -5%.

As for `CCOc1ccc(-c2ccc(=O)n(CCNC(=O)C3CC3)n2)cc1`, the inhibition is 6%.

For the compound `Cc1ccc(-c2cc3c(=O)n(CC(=O)Nc4ccc5c(c4)OCO5)ncn3n2)cc1C`, the inhibition was -17%.

In the case of `O=C(Nc1cnc(N2CCN(c3ccccc3)CC2)nc1)c1c(F)cccc1F`, the inhibition was -6%.

In the case of `CCCN1CCCc2cc(CCNC(=O)Cc3ccc(OC)cc3)ccc21`, the inhibition is 57.9%.

In the case of `C(#Cc1ccc2noc(-c3ccccc3)c2c1)c1ccccc1`, the inhibition is -6%.

`O=C(Nc1ccc([N+](=O)[O-])cc1Br)C12CC3CC(CC(C3)C1)C2`: the inhibition is -8%.

Consider `Cc1ccc(NC(=O)CSc2cccc3cccnc23)c(C)c1`, for which the inhibition was 79.3% (active).

Turning to `O=C(Nc1nncs1)c1ccccn1`, the inhibition is 98% (active).

On to `COc1cccc(OC)c1C(=O)N1CCN(Cc2cccnc2)CC1`, for which the inhibition is 49% (active).

For `O=C(NC(=S)Nc1ccccc1C(=O)O)c1ccc(-c2ccc(Br)cc2)o1`, the inhibition is 3.73%.

For `CCc1ccc2nc(Nc3nc4ccc(NC(C)=O)cc4s3)sc2c1`, the inhibition is 2%.

Consider `COc1ncc(NC(=O)c2snnc2C)cn1`, for which the inhibition is 1%.

In the case of `Cc1ccc(CN2CC(C(=O)N3CCN(S(=O)(=O)c4ccccc4)CC3)CC2=O)cc1` (centres undefined), the inhibition was -17.9%.

Regarding `Cc1c(CCOC(=O)CC23CC4CC(CC(C)(C4)C2)C3)sc[n+]1Cc1ccc([N+](=O)[O-])cc1`, the inhibition is 6.21%.

On to `O=C(NN=Cc1cc(Cl)cc([N+](=O)[O-])c1O)c1cccc(S(=O)(=O)N2CCOCC2)c1`, for which the inhibition was 41.7% (active).

Turning to `CC(C)C(NC(=O)c1ccc([N+](=O)[O-])cc1)c1nc2ccccc2[nH]1` (centres undefined), the inhibition was -6%.

`O=C(Cn1nc(-n2ccc3ccccc32)ccc1=O)Nc1c[nH]c(=O)[nH]c1=O`: the inhibition was -41%.

Turning to `O=[N+]([O-])c1ccc(N2CCCCC2)c2cccnc12`, the inhibition was 46.9%.

Turning to `CC(=O)c1sc(NC(=O)COc2ccc(Cl)cc2)nc1C`, the inhibition is -10%.

On to `O=C(COC(=O)c1cccc(I)c1)c1ccc([N+](=O)[O-])cc1`, for which the inhibition was 38% (active).

For the compound `Cc1cc(OCC(=O)NCCc2ccccc2)ccc1C(C)C`, the inhibition was -16% and -56%.

As for `CCN(CC)CCC(c1ccc2c(c1)OCO2)c1c(OC)cc(OC)c2c(-c3ccccc3)cc(=O)oc12` (centres undefined), the inhibition is 24.5%.

With `O=C(Cc1ccc(F)cc1)NCC1(c2ccsc2)CCCC1`, the inhibition is -6%.

On to `COc1ccc(OC)c(Nc2nc(CC(=O)N3CCN(c4ncccn4)CC3)cs2)c1`, for which the inhibition is 19% (active).

On to `O=C(NCCCn1ccnc1)c1cc(-c2ccccc2)on1`, for which the inhibition is 2.55%.

Regarding `COc1ccc(/C=N\N=C2\NC(=O)C(CC(=O)NC(N)=O)S2)c(C(=O)O)c1OC` (centres undefined), the inhibition is -10%.

Regarding `O=C(Oc1ccc(C(=S)N2CCOCC2)cc1)c1ccc(F)cc1`, the inhibition was -4.78%.

As to `CC(C)n1cnc2c(NCc3ccccc3)cc(OCC3CCN(C)CC3)cc21`, the inhibition was 53.1% (active).

Consider `Nc1[nH]nc2nc(-c3ccccn3)ccc12`, for which the inhibition was 94.2% (active).

Consider `Cc1ccc(S(=O)(=O)c2c(N)n(N=Cc3ccco3)c3nc4ccccc4nc23)cc1`, for which the inhibition was 11%.

Turning to `CC(=O)c1c(C)n(-c2ccc(N(C)C)cc2)c2ccc(OCC(N)=O)cc12`, the inhibition was -18.2%.

Turning to `O=C(c1ccccc1)c1sc(NC(=O)c2cc(-c3ccccc3)nc3ccccc23)nc1-c1ccccc1`, the inhibition is 10%.

Consider `N#CC1=C(N)Oc2c(ccc3cccnc23)C1c1ccncc1` (centres undefined), for which the inhibition was 65.3% (active).

Take `CC(=O)Nc1cccc(C(C)=NNc2ccc(S(=O)(=O)Nc3ccccc3C(=O)O)cc2[N+](=O)[O-])c1`: the inhibition was 12%.

For the compound `Cc1cccc2[nH]c(COc3ccc(F)cc3)nc12`, the inhibition was -4%.

For `COCCCNC(=O)c1ccc2c(c1)ncn2-c1ccccc1OC`, the inhibition is -10.8%.

In the case of `COc1ccc(C(=O)Nc2ccc(S(C)(=O)=O)cc2)cc1`, the inhibition was -8%.

As to `CC(=O)[C@@H](C(=O)N(C)C)n1cnc2c(cnn2-c2cccc(Cl)c2)c1=O`, the inhibition was -12%.

For the compound `Cc1ccc(C=NNC(=O)c2cccc(S(=O)(=O)Nc3cccc(Cl)c3)c2)o1`, the inhibition was -6.77%.

On to `Cc1ccc(-c2csc(NC(=O)[C@H](C(C)C)N3C(=O)c4ccccc4C3=O)n2)cc1`, for which the inhibition is -1%.

On to `CN(C)[C@@H](CNC(=O)C(=O)Nc1ccc(F)c(Cl)c1)c1ccco1`, for which the inhibition was -17%.

In the case of `O=C(NNC(=S)Nc1ccccc1)c1cccc(S(=O)(=O)N2CCOCC2)c1`, the inhibition was -5.79%.

For the compound `O=S(=O)(Cc1ccccc1)N1CCN(c2cc(-n3cccc3)ncn2)CC1`, the inhibition was 6%.

Regarding `CC(C)Oc1ccc(C(=O)Nc2cc(=O)n(C)c(=O)n2C)cc1`, the inhibition is -9.4%.

As to `O=C(Oc1cccc(C(=S)N2CCOCC2)c1)c1cccc(Cl)c1`, the inhibition was 45.9% (active).

For the compound `Oc1c(CN2CCCC2)cc(Cl)c2cccnc12`, the inhibition was 103%.

On to `Cn1nc(CNS(=O)(=O)/C=C/c2ccccc2)c2c1CCCC2`, for which the inhibition is -3%.

For the compound `COC[C@@](C)(O)CNS(=O)(=O)c1ccccc1OC`, the inhibition is -2%.

Regarding `CCN(CC)c1ccc(C=NNC(=O)c2c[nH]c3ccccc23)cc1`, the inhibition was 16.7%.

Take `O=C(c1cc(-c2ccco2)nc2ccccc12)N(Cc1nnc(-c2ccc(Cl)cc2)o1)C1CC1`: the inhibition is 38.9% (active).

On to `CC(C)NC(=O)c1ccc(Sc2ccccc2)c([N+](=O)[O-])c1`, for which the inhibition is -10.4%.

For the compound `Cc1ccc(C(=O)NC(=S)NCc2cccnc2)cc1`, the inhibition is 46.3% (active).

On to `N#CCSc1ncc(-c2ccc(Br)cc2)n1-c1ccc(F)cc1`, for which the inhibition was 7%.

For `O=C(Oc1ccccc1[N+](=O)[O-])N(c1ccccc1)c1ccccc1`, the inhibition was 39% (active).

Turning to `CCOC(=O)N1CCC(NC(=O)Cc2csc(Nc3ccc(F)cc3)n2)CC1`, the inhibition is 2%.

For `O=C(NCC(O)(c1ccccc1)C(F)(F)F)C(=O)Nc1ccccc1` (centres undefined), the inhibition is -3%.

Turning to `CC(=O)Nc1ccc(OCC(O)CN(c2ccc(C)cc2)S(C)(=O)=O)cc1` (centres undefined), the inhibition is -18%.

On to `O=S(=O)(CCc1ccccc1)NCC(O)c1ccoc1` (centres undefined), for which the inhibition is -25%.

For `CC1(C)N=C(SCC(=O)Nc2ccc(Br)cc2)C(c2ccccc2)=N1`, the inhibition was -5%.

As for `Cc1cccc(-n2cnc(C(=O)NNC(=S)Nc3ccccc3)c2)n1`, the inhibition is 66.5% (active).

For the compound `Cc1nc2nc(COc3ccccc3)[nH]n2c(=O)c1C`, the inhibition is -10.1%.

As to `O=C(CC1(n2cccc2)CCOCC1)Nc1nc(-c2ccccn2)cs1`, the inhibition was 109% (active).

Turning to `COc1ccc(OC)c(Nc2nc(CC(=O)N3CCc4ccccc43)cs2)c1`, the inhibition is 12%.

On to `COCCN1CCCc2ccc(NC(=O)c3cccc(OC)c3)cc21`, for which the inhibition is 53%.

As to `CC(C)CC(COCc1ccc(Cl)cc1)N1CCN(C(=O)c2ccc(C(F)(F)F)cc2)CCC1=O` (centres undefined), the inhibition is -5.16%.

In the case of `O=S(=O)(Cc1ccccc1)NCC1CCN(c2cnccn2)CC1`, the inhibition is -1%.

Consider `COc1ccccc1CCNC(=O)C(=O)NC[C@@H](c1ccco1)N1CCc2ccccc21`, for which the inhibition was 8%.
